Bioassay records deposited in PubChem BioAssay by National Center for Advancing Translational Sciences (NCATS).
JMJD2A Tudor inh = qHTS Assay for Inhibitors of JMJD2A-Tudor Domain; Lysine-specific demethylase 4A (Homo sapiens), O75164; AlphaScreen JMJD2A-Tudor / H3K4me3 peptide binding; Potency, µM (highest dose often 114 µM), hits mostly inhibitors; hit rate 4.4% among 390,000; note: nearly all actives have a fitted effect of over 50% in size
Target sequence (O75164 whole entry, looked up, the tested form may be a part): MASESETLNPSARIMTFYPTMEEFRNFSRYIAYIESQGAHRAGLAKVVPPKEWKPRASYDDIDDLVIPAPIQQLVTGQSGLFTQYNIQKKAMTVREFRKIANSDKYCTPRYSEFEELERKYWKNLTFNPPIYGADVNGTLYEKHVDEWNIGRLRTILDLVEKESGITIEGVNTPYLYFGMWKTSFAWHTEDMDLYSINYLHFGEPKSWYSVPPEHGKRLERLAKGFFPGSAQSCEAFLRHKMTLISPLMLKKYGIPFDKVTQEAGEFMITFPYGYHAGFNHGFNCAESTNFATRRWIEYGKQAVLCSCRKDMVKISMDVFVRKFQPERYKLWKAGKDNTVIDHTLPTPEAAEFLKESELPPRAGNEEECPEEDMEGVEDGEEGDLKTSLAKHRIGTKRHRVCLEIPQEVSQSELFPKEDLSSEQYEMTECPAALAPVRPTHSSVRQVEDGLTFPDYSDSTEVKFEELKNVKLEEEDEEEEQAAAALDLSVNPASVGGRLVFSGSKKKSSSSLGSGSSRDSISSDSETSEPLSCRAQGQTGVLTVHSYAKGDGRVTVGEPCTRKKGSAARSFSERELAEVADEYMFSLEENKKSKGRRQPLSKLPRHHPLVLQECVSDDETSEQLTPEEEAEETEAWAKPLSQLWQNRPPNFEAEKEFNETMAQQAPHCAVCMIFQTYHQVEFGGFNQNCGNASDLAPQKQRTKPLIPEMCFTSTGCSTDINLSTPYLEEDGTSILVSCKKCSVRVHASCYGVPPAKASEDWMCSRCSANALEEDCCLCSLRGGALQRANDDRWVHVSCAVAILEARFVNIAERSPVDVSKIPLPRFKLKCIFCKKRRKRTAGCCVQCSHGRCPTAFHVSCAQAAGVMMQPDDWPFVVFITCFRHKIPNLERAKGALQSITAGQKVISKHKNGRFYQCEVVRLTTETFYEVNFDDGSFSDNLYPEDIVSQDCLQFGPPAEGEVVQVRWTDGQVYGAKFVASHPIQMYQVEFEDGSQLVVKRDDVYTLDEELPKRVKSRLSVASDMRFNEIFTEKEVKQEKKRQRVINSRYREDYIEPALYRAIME
GLS inh = qHTS for Inhibitors of Glutaminase (GLS); GLS enzymatic activity, qHTS titration; hit rate 0.21% among 410,000; Potency, µM (highest dose often 45.5 µM), actives largely listed as inhibitors
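hKGA in 45 mM KH2PO4 pH 8.2, 0.02% Tween-20 with pin-transferred compounds; 1 mM L-glutamine (stock) plus glutamate oxidase/HRP/Amplex Red coupling added. Fluorescence read initially and after 30 min at RT.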
G9a inh = qHTS Assay for Inhibitors of Histone Lysine Methyltransferase G9a. hit rate 8.8% among 350,000. Potency, µM (highest dose often 102 µM), actives largely listed as inhibitors. G9a H3K9 monomethylation, AlphaScreen, 2 h. Histone-lysine N-methyltransferase EHMT2 (Homo sapiens), Q96KQ7. AID 504332, 2011; note: nearly all actives have a fitted effect of over 75% in size
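G9a (20 nM) was preincubated 15 min with compound, then reacted 2 h at room temperature with 500 nM biotin-H3K9 peptide and 20 µM SAM. Monomethyl-H3K9 detected by AlphaScreen using anti-H3K9me1 antibody.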
BAZ2B block = qHTS Assay for Inhibitors of BAZ2B | Bromodomain adjacent to zinc finger domain protein 2B (Homo sapiens), Q9UIF8 | AlphaScreen BAZ2B-H3K14Ac peptide displacement | Potency, µM (series often up to 114 µM), actives largely listed as inhibitors | hit rate 4.4% among 360,000; note: nearly all actives have a fitted effect of over 60% in size
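Complex of BAZ2B and biotin-H3K14Ac (50 nM apiece) forms over 30 min at RT, then faces library compounds up to 110 uM for another 30 min; AlphaScreen beads added, 20 min dark incubation, luminescence read.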
L3MBTL1 block = qHTS Assay for the Inhibitors of L3MBTL1; Lethal(3)malignant brain tumor-like protein 1 (Homo sapiens), Q9Y468; AlphaScreen L3MBTL1–H3K9me1 peptide binding; Potency, µM (doses to about 57.1 µM), actives largely listed as inhibitors; hit rate 0.66% among 230,000; note: nearly all actives have a fitted effect of over 60% in size
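L3MBTL1 50 nM + b-AHA-H3(1-15)K9me1 75 nM, 30 min RT; compound added, 30 min RT; streptavidin donor/Ni-chelate acceptor beads 10 ug/mL each final, 30 min RT dark; AlphaScreen read.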
HP1b binding inh = HTS for Inhibitors of HP1-beta Chromodomain Interactions with Methylated Histone Tails. Chromobox protein homolog 1 (Homo sapiens), P83916. AlphaScreen HP1-beta / biotin-H3K9me3 peptide binding. AID 540317, 2011. Potency, µM (top dose mostly 114 µM), actives largely listed as inhibitors. hit rate 0.56% among 390,000; note: nearly all actives have a fitted effect of over 70% in size
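Compound inhibition of the preformed complex between 50 nM HP1-beta and 50 nM biotinylated H3K9me3 peptide was read by AlphaScreen. Buffer was PBS pH 7.4 with 0.01% Tween-20. Incubations ran 30 min at room temperature, with 10 ug/mL donor/acceptor beads.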
A number is an active result; - = inactive; ? = inconclusive; . = no result shown; [ ] = remark or other dose. Hits are enriched below; roughly 10% of the tested compounds scored in any of these assays. Calls come from the whole dose curve; as a rule, active = well fitted curve in the direction sought with a large enough effect; inconclusive = small, poorly fitted or top-dose-only effect, or another doubt; inactive = no such curve, though single readings can be large; an effect the other way counts as inactive or inconclusive.

SMILES	JMJD2A Tudor inh	GLS inh	G9a inh	BAZ2B block	L3MBTL1 block	HP1b binding inh
Cc1ccc(Cl)cc1NC(=O)c1oc2c(c1C)-c1[nH]ncc1CC2	-	-	-	-	.	-
O=C(CSc1nnc(NC(=O)C2CC(=O)N(c3ccc(F)cc3)C2)s1)NC1CCCC1 (stereo not given)	-	-	25µM	-	.	-
COc1ccc(CN2CCN(C(c3ccc(F)cc3)c3ccc(F)cc3)CC2)c(OC)c1OC	?	-	-	.	.	-
CC1=NN(c2ccc(C(=O)O)cc2)C(=O)/C1=C\c1ccc(OC(=O)c2cccs2)cc1	-[11.4 µM]	?	32µM	?	?	-
CCOc1ccc(NC(=O)C(NS(=O)(=O)c2ccc3c(c2)CCN3C(C)=O)C(C)C)cc1 (stereo not given)	-	-	-	.	.	-
COc1ccc(C2/C(=C(\O)c3ccc4c(c3)CC(C)O4)C(=O)C(=O)N2Cc2cccnc2)c(OC)c1 (stereo not given)	-	-	71µM	-	.	-
C1=C(c2ccccc2)CCN(c2nc3ccccc3n3cnnc23)C1	-	-	22µM	-	.	-
CCOCCCn1c(SCC(=O)Nc2ccccc2Cl)nc2c(oc3ccccc32)c1=O	-	-	-	-	.	-
COc1cc(/C=C/C(=O)OCC(=O)Nc2ccc(C)c(S(=O)(=O)N3CCCCC3)c2)ccc1O	35.5µM	?	?	?	-	-
c1ccc(CN=C2NN=C(c3cc4ccccc4o3)CS2)cc1	-	-	?	?	-	-
CC(=O)Oc1cc(C(=O)OCC(=O)NC23CC4CC(CC(C4)C2)C3)cc(OC(C)=O)c1OC(C)=O	3.55µM	-	.	.	.	?
O=C(CSc1nc2ccccc2[nH]1)NCc1ccco1	-	-	-	.	-	-
COc1ccc(-c2nc(-c3ccccc3)c(-c3cccs3)[nH]2)cc1OC	40µM	-	-[12.7 µM]	-	.	-
Cc1cc(C)cc(C(=O)n2nc(C)c(S(=O)(=O)N3CCOCC3)c2C)c1	-	-	?	-	.	-
COc1ccc(OCC(=O)Nc2nc3c(s2)CCCC3)cc1	?	-	50µM	?	.	-
COCCn1c(C)cc(/C=C2/NC(=O)N(Cc3ccc(C)cc3)C2=O)c1C	-	-	16µM	-	-	-
NCCNc1ccc([N+](=O)[O-])c(Sc2nc3ccccc3[nH]2)c1	?	-	?	-	-	-
Cc1ccc(-c2nc(NCCN(C)C)c3ccccc3n2)cc1	-	-	-	-	-	-
O=C1C=C(O)c2[nH]c(=O)ccc2C1=O	10µM	?	.	.	.	-
CCCN(CCC)C(=O)Cn1c(=O)n(Cc2ccc(C(=O)NCCc3ccc(Cl)cc3)cc2)c(=O)c2ccccc21	-	-	-	-	.	-
N#CCCN(C(=O)COC(=O)c1ccc2c(=O)n3c(nc2c1)CCC3)c1ccccc1	14µM	-	-	-	.	-
CN(C)CCN(Cc1ccco1)C(=O)c1cc2c(s1)-c1ccccc1OC2	-	-	-	-	.	-
COc1cccc(C(=O)CSc2nccn2C)c1	-	-	50µM	-	-	-
Cc1nnc(N2C(=O)C(O)=C(C(=O)c3ccco3)C2c2ccc(F)cc2)s1 (stereo not given)	56.2µM	-	?	-	-	-
CCN(CC)C1=CC(=O)OC12CCCCC2	32µM	-	3.5µM	-	-	-
SMILES	JMJD2A Tudor inh	GLS inh	G9a inh	BAZ2B block	L3MBTL1 block	HP1b binding inh
Cc1c(C(=O)N2CCN(c3cccc(Cl)c3)CC2)cccc1[N+](=O)[O-]	?	-	?	?	-	-
COCCOC(=O)c1c(C)n(S(=O)(=O)c2ccc(C)cc2)c2ccc(NS(=O)(=O)c3ccc(C)cc3)cc12	-	-	?	-	.	-
O=C(NCC(c1ccc(Cl)cc1)N1CCCCC1)c1ccccc1F (stereo not given)	-	-	?	-	.	-
Cc1ccc(Cl)cc1-n1ncc2c(N3CCN(Cc4ccccc4)CC3)ncnc21	-	-	-	-	.	-
CCOC(=O)c1cc(-c2ccccc2)n(CCC(=O)Nc2ccc(C(F)(F)F)cc2)c1C	-	-	-	-	.	-
COc1ccc(-n2ccn(Cc3ccc(C)cc3)c(=O)c2=O)cc1OC	-	-	-	-	.	-
CCn1cc(C(=O)N2CCN(c3cccc(C)c3C)CC2)c2cc(OC)c(OC)cc2c1=O	-	-	-	-	.	-
c1ccc2[nH]c(SCc3cn4ccccc4n3)nc2c1	-	-	45µM	-	-	-
CC(C)CNc1cc(NC2CCCCC2)c2c3c(onc13)-c1ccccc1C2=O	28.2µM	-	10µM	25.1µM	.	?
Cc1ccc(Sc2c(C)nn(-c3ccccc3)c2OC(=O)CC(C)C)cc1	-	-	8.91µM	-	.	-
O=C(CSc1nc2c(c(=O)n1-c1ccccc1)SCC2)N1CCOCC1	-	-	-	-	-	-
COc1ccc(CN2CCC(N3CC(C)OC(C)C3)CC2)c(OC)c1 (stereo not given)	0.794µM	-	8.91µM	31.6µM	.	39.8µM
CCOc1ccc(NS(=O)(=O)c2ccc3[nH]c4c(c3c2)CCCC4)cc1	?	-	?	?	.	?
Oc1ccc(Br)cc1-c1cc(-c2ccco2)[nH]n1	?	-	?	?	.	-
C/C(CCC(C)C)=N\NC(=S)Nc1cc(S(=O)(=O)N2CCOCC2)ccc1N1CCOCC1	-	-	25µM	-	-	-
CN(C(=O)c1cc2c(=O)oc3ccccc3c2s1)c1ccc(F)cc1	-	-	?	-	.	-
O=C(CC(Sc1ccc(Br)cc1)C(=O)O)c1ccc(Br)cc1 (stereo not given)	.	.	25µM	-	.	.
CC(=O)Nc1ccc(NC(=O)COC(=O)c2c3c(nc4ccccc24)CCN(Cc2ccccc2)C3)cc1	-	-	50µM	-	-	-
O=C(NCc1ccccc1Cl)c1cc(-c2ccccc2)n[nH]1	-	-	-	-	.	-
COc1ccc(C2C=C(Nc3ccccc3)C(=O)N2c2ccccc2)cc1OC (stereo not given)	-	-	8.9µM	-	-	-
CCOC(=O)c1c(Cc2ccccc2)c[nH]c1C	-	-	56µM	-	.	-
FC(F)(F)c1ccc(-c2nc(=S)[nH][nH]2)cc1	22µM	-	3.5µM	-	.	-
COc1ccc(N=Nc2cc(C)ccc2O)cc1	25.1µM	-	?	8.91µM	?	14.1µM
O=C(/C=C\NCC(=O)c1ccccc1)c1ccc(F)cc1	-	-	11µM	-	-	-
CC(C)c1nnc(SCC(=O)NCCC2=CCCCC2)n1N	-	-	8.9µM	-	.	?
CCOc1cc(Br)c(C2C(C(=O)OC)=C(C)NC3=C2C(=O)c2ccccc23)cc1OCC (stereo not given)	-	-	18µM	32µM	.	-
CC1=NOC(=O)/C1=C\c1ccc(-c2ccccc2Br)o1	20µM	?	7.1µM	25µM	.	?
Cc1ccc(C2c3c(oc4ccccc4c3=O)C(=O)N2CCCN2CCOCC2)o1 (stereo not given)	14µM	-	?	-	.	-
Cc1nc(CC(=O)c2ccc(O)cc2O)cs1	-	-	?	-	.	-
